19 compounds from PubChem BioAssay (NCATS) can be followed below.

SMILES strings stand for the structures. A number with no mark means an inactive call. Inconclusive results are not listed. Active and inactive are the calls of the source. The call rests on the fitted dose curve; in most records, active means well fitted curve in the direction sought with a large enough effect; inconclusive means small, poorly fitted or top-dose-only effect, or another doubt; inactive means no such curve, though single readings can be large; an effect the other way counts as inactive or inconclusive.

The target in test [1] is Glutathione peroxidase 1 (Homo sapiens) (UniProt P07203). In words: Primary qHTS Assay for Inhibitors of Recombinant Selenoprotein Glutathione Peroxidase 1 (GPX1) (AID 1845191). Further: nearly all actives have a fitted effect of over 65% in size. Put shortly:
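10 nM GPX1 + cpd, 30 min RT; start w/ 1 mM GSH, 0.5 mM cumene hydroperoxide, 0.5 mM NADPH, 100 nM GR, 0.01% BSA; buffer 50 mM Tris-HCl pH 7.5, 2 mM EDTA, 150 mM NaCl; Fl 340/450, 0 & 15 min.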
Background: In qHTS, concentration-response curves come from the screen itself.

The target in test [2] is Phospholipid hydroperoxide glutathione peroxidase GPX4 (Homo sapiens) (UniProt P36969). In words: Primary qHTS Assay for Inhibitors of Recombinant Selenoprotein Glutathione Peroxidase 4 (GPX4) (AID 1845192). Further: nearly all actives have a fitted effect of over 65% in size. On activity change, negative = inhibition: series mostly up to about 50 µM; on the % scale 0 is the no-effect control and ±100 the full control effect. Put shortly: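 NADPH consumption, followed by fluorescence at 340/450 nm between 0 and 15 min, reports GPX4 activity via coupled glutathione reductase (100 nM). Enzyme 200 nM was pre-exposed to compound 30 min; 0.5 mM cumene hydroperoxide and 1 mM GSH served as substrates.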

The target in test [3] is Luciferin 4-monooxygenase (Photinus pyralis) (UniProt P08659). In words: Primary firefly luciferase (FLuc) qHTS assay for identification of artifact compounds. (AID 1845220). Further: nearly all actives have a fitted effect of over 60% in size.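 On activity change, negative = inhibition: series mostly up to about 54 µM; plate controls were DMSO vehicle for no effect and no enzyme for full effect.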 The procedure, abridged: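 Cell-free, 1536-well qHTS. Buffer pH 7.6 with 0.01% Tween-20 and 0.05% BSA; 10 uM D-luciferin, 10 uM ATP; 10 nM P. pyralis luciferase; luminescence after 5 min.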
Test [4] in a line: Primary fluorescence-based thiol-reactive (MSTI) qHTS assay for identification of artifact compounds. (AID 1845221). Further: nearly all actives have a fitted effect of over 65% in size. Further: potency means the concentration at half of the fitted maximal effect.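 On activity change, negative = thiol reactive: series mostly up to about 54 µM; thiol-reactive compounds lower the probe fluorescence signal.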 The procedure, abridged:
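Curve-fitted percent inhibition (4-parameter Hill) derived from fluorescence, Ex 525/Em 598 nm, scaled with Acetyl-MSTI and MSTI; 1 h incubation at room temperature.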

Glutathione peroxidase 1 (Homo sapiens), sequence (P07203 whole entry, looked up): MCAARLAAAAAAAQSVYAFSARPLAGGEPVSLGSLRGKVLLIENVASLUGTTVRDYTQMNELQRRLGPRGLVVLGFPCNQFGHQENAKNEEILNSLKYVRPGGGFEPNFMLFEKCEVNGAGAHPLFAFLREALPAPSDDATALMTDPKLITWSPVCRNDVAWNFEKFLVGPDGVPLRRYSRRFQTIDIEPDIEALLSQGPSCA
Phospholipid hydroperoxide glutathione peroxidase GPX4 (Homo sapiens), sequence (P36969 whole entry, looked up): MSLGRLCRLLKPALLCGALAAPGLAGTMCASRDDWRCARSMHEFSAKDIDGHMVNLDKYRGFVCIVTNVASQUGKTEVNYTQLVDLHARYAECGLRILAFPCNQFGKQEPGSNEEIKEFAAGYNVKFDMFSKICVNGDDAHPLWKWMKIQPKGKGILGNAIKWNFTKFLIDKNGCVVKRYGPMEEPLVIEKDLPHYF

Turning to `COc1cc(C(CO)CO[C@@H]2O[C@H](CO)[C@@H](O)[C@H](O)[C@H]2O)ccc1O` (stereo partly specified), the Potency entry in test [1], in test [2], in test [3] and in test [4] was “inactive” each time.

Regarding `Nc1nc2c(nc(Sc3ccc(Cl)cc3)n2[C@@H]2O[C@@H]3COP(=O)(O)O[C@H]3[C@H]2O)c(=O)[nH]1`, the Potency result in test [1], in test [2], in test [3] and in test [4] was “inactive” each time.

In the case of `OCC(O)C(c1c[nH]c2ccccc12)c1c[nH]c2ccccc12` (stereo unspecified), the Potency result in test [1], in test [2] and in test [3] was “inactive” each time. Moreover, in test [4], the Potency was 6.7 µM (active).

Take `COC(=O)[C@H](O)[C@H]1C(C)(C)[C@H](OC(C)=O)[C@@]2(O)C(=O)[C@]1(C)C1CC[C@]3(C)C(CC(=O)O[C@H]3c3ccoc3)[C@]13O[C@@H]32` (stereo partly specified): the Potency result in test [1], in test [2], in test [3] and in test [4] was “inactive” in each case.

On to `Cn1cc(CCn2cnc(-c3cnn(C)c3)c2-c2ccc(C#N)cc2)cn1`, for which the Potency entry in test [1], in test [2], in test [3] and in test [4] was “inactive” each time.

For `CC(=O)OCC(Cc1ccccc1)NC(=O)C(Cc1ccccc1)NC(=O)c1ccccc1` (stereo unspecified), the Potency entry in test [1], in test [2], in test [3] and in test [4] was “inactive” in each case.

Regarding `C=C1CC[C@@]2(OC1)O[C@H]1CC3[C@@H]4CC=C5C[C@@H](O)C[C@@H](O[C@@H]6OC[C@H](O)[C@H](O)[C@H]6O[C@@H]6O[C@@H](C)[C@H](O)[C@@H](O)[C@H]6O)[C@]5(C)C4CC[C@]3(C)[C@H]1[C@@H]2C` (stereo partly specified), the Potency result in test [1], in test [2], in test [3] and in test [4] was “inactive” in each case.

As to `C/C(=C\CCC(C)CCO)C(=O)OC[C@H]1O[C@@H](O[C@@H]2OC=C(C(=O)O)[C@H]3CC[C@](C)(O)[C@@H]23)C(O)[C@@H](O)C1O` (stereo partly specified), the Potency entry in test [1], in test [2] and in test [3] was “inactive” throughout. The Potency in test [4] was 2.32 µM (active).

For `CCc1cc(CC[C@]2(C3CCCC3)CC(O)=C(Cc3nc4nc(C)cc(C)n4n3)C(=O)O2)cc(CC)n1`, the Potency entry in test [1], in test [2], in test [3] and in test [4] was “inactive” each time.

Consider `C[C@@H]1O[C@@H](O[C@H]2[C@H](OC(=O)[C@]34CCC(C)(C)C[C@H]3C3=CCC5[C@@]6(C)C[C@@H](O)[C@@H](O)[C@@](C)(CO)C6[C@H](O)C[C@@]5(C)[C@]3(C)CC4)OC[C@H](O)[C@@H]2O)[C@H](O)[C@H](O)[C@H]1O[C@@H]1OC[C@@H](O)[C@H](O[C@H]2O[C@H](C)[C@@H](O)[C@H](O)[C@@H]2O)[C@H]1O` (stereo partly specified), for which the Potency result in test [1] and in test [2] was “inactive” each time. Moreover, the outcome in test [3] is “inactive [at 11.6 µM]”. In addition, the activity change, negative = thiol reactive in test [4] is 381% [at 11.5 µM].

Take `COc1c2cc(c(O)c1OC)CCCCC(O)CCc1ccc(O)c-2c1` (stereo unspecified): the Potency entry in test [1], in test [2], in test [3] and in test [4] was “inactive” throughout.

As for `CC1(C)CC[C@]2(C(=O)O[C@@H]3O[C@H](CO)[C@@H](O)[C@H](O)[C@H]3O)CC[C@]3(C)C(=CCC4[C@@]5(C)CC[C@H](O[C@H]6O[C@H](CO)[C@@H](O)[C@H](O[C@@H]7O[C@H](CO)[C@@H](O)[C@H](O)[C@H]7O)[C@H]6O)C(C)(C)C5CC[C@]43C)[C@@H]2C1` (stereo partly specified), the Potency result in test [1] and in test [2] was “inactive” throughout. For the same compound, the activity change, negative = inhibition in test [3] is 0.281% [at 11.6 µM]. The activity change, negative = thiol reactive in test [4] was 168% [at 11.5 µM].

With `CC(=O)O[C@@H]1C=C2[C@H](CC[C@@]3(C)[C@@]2(O)CC[C@H]2Cc4c([nH]c5ccccc45)[C@@]23C)O[C@@H]1C(C)(C)O`, the Potency entry in test [1], in test [2] and in test [3] was “inactive” in each case. Besides, the Potency in test [4] was 4.12 µM (active).

Consider `O=C(O)[C@H]1Cc2ccccc2CN1`, for which the outcome in test [1] was “inactive [at 4.49 µM]”; in test [3], “inactive [at 6.45 µM]”. For the same compound, the activity change, negative = inhibition in test [2] is 3.24% [at 4.52 µM]. For the same compound, the activity change, negative = thiol reactive in test [4] was -3.73% [at 6.41 µM].

As to `C/C=C/C=C/[C@@H]1O[C@](O)([C@H](CC)C(=O)NC/C=C/C=C(\C)[C@@H](OC)[C@@H](C)[C@@H]2O[C@H](/C=C/C=C/C=C(\C)C(=O)c3c(O)ccn(C)c3=O)[C@H](O)[C@@H]2O)[C@H](O)[C@H](O)C1(C)C`, the Potency result in test [1] and in test [2] was “inactive” in each case. Moreover, the outcome in test [3] is “inactive [at 11.6 µM]”. In test [4], the activity change, negative = thiol reactive was 94.3% [at 11.5 µM].

As for `CC[C@@H]1C(=O)O[C@]23C=C[C@@H]4C(C(=O)OC)=CO[C@H](O[C@@H]12)[C@@H]43`, the Potency entry in test [1], in test [2] and in test [3] was “inactive” each time. Further, the Potency in test [4] was 10.6 µM (active).

On to `O=C(/C=C/c1ccc(O)cc1)OC[C@H]1O[C@@H](O/C(=C\c2ccccc2)C(=O)O)[C@H](O)[C@@H](O)[C@@H]1O`, for which the Potency result in test [1], in test [2], in test [3] and in test [4] was “inactive” in each case.

On to `O=C(Cn1c2ccccc2c2nc3n(c(=O)c21)CCS3)N1CCCC1`, for which the Potency entry in test [1], in test [2], in test [3] and in test [4] was “inactive” in each case.

For `CC[C@H]1OC(=O)[C@H](C)[C@@H](O[C@H]2C[C@@](C)(OC)[C@@H](O)[C@H](C)O2)C(C)[C@@H](O[C@@H]2O[C@H](C)C[C@H](N(C)C)[C@H]2O)[C@](C)(O)C[C@@H](C)CN(C)[C@H](C)[C@@H](O)[C@]1(C)O` (stereo partly specified), the Potency result in test [1], in test [2], in test [3] and in test [4] was “inactive” each time.
